AmpC detergent = inhibitors of E. coli AmpC beta-lactamase with detergent; AmpC hydrolysis of nitrocefin, absorbance 480 nm, 0.01% Triton; Potency, µM (titrated, usually from 114 µM), without a hit: top-dose activity change, negative = inhibition, most hits filed as inhibitors; 370,000 compounds, 0.041% hits; AID 485294;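 note: potency is the fitted concentration of half-maximal effect; 0% = no-compound wells and -100% = no-enzyme wells; nearly all actives have a fitted effect of over 25% in size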
Target sequence (P00811 whole entry, looked up): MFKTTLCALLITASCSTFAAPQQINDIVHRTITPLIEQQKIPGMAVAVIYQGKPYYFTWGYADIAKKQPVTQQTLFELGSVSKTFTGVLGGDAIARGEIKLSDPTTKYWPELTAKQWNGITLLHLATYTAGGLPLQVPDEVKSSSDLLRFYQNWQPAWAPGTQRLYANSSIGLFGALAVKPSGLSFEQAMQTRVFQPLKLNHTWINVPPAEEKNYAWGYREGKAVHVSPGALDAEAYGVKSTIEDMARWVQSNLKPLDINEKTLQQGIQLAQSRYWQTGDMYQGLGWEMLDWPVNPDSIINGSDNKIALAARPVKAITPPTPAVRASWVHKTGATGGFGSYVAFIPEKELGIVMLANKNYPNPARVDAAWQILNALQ
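AmpC (5.3 nM in the dispensed reagent) in 20 mM phosphate pH 7.0 with 0.01% (detergent screen) or 0.0001% Triton X-100 was preincubated with compounds for 15 min at room temperature. Nitrocefin was then added from an 800 uM solution, and hydrolysis was followed at 480 nm.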
AmpC no deterg = blocks E. coli AmpC beta-lactamase in detergent-free assay; AmpC nitrocefin hydrolysis, absorbance 480 nm, 0.0001% Triton; Potency, µM (top dose mostly 57.1 µM), without a hit: top-dose activity change, negative = inhibition, usual class: inhibitors; 330,000 compounds, 0.52% hits; AID 485341;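 note: potency is the fitted concentration of half-maximal effect; plate controls were no compound for no effect and no enzyme for full effect; nearly all actives have a fitted effect of over 20% in size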
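20 mM phosphate pH 7.0 + 0.01% (detergent screen) or 0.0001% Triton X-100; 5.3 nM AmpC reagent; cpd preinc 15 min RT; nitrocefin (800 uM stock) to start; A480 q20 s × 4 min; Activity was normalised to no-enzyme and no-compound control wells.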
NS1 inh = influenza NS1 inhibition; Potency, µM (top dose mostly 46.1 µM), without a hit: at the highest dose activity, positive = more growth; AID 2326; 270,000 compounds, 0.4% hits; calls by dose curve; note: potency is the fitted concentration of half-maximal effect; actives are rising curves; nearly all actives have a fitted effect of over 50% in size
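In this qHTS, NS1 from influenza A is expressed in budding yeast, where it slows growth. Cells are switched from glucose to 2% galactose medium (pH 6.0, -URA), treated with compound, and growth recovery is read at OD600.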
AMA1-RON2 inh = AMA1-RON2 (P. falciparum) interaction inhibition; 360,000 compounds, 0.2% hits; AlphaScreen AMA1-biotinylated RON2 peptide binding; Potency, µM (titrated, usually from 58.2 µM), without a hit: at the highest dose activity change, negative = inhibition, usual class: inhibitors;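 note: potency is the fitted concentration of half-maximal effect; 0% = vehicle wells and -100% = peptide control; nearly all actives have a fitted effect of over 45% in size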
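AMA1 (3D7) with his tag at 25 nM final met compounds first, then biotinylated RON2 peptide at 25 nM; detection used donor plus acceptor beads, 10 µg/mL apiece, read by AlphaScreen after 30 min at room temperature.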
Flu NS1 inh = validation of influenza NS1 protein function inhibitors | shares compounds with NS1 inh | influenza NS1 function cell assay, 15-point titration | activity change, negative = inhibition, % at 32.9 µM | 1,400 tested, under 10 active; calls by dose curve; note: 0% is about no effect
PR8 titer = reduces influenza A/PR/8/34 replication in MDCK cells; shares compounds with NS1 inh; MDCK infected influenza A/PR/8/34, virus titer TCID50; active compounds read low; virus titer (log TCID50), log10 TCID50 at 5 µM; 95 compounds, 30% hits; call rule not given here
Numbers without * were called inactive; u = inconclusive; x = no result given; [ ] = dose if it differs, or a comment. Hits are enriched below; roughly 0.86% of the tested compounds scored in any of these assays. Unless noted, calls come from the whole dose curve; as a rule, active = well fitted curve in the direction sought with a large enough effect; inconclusive = small, poorly fitted or top-dose-only effect, or another doubt; inactive = no such curve, though single readings can be large; an effect the other way counts as inactive or inconclusive.

SMILES | AmpC detergent | AmpC no deterg | NS1 inh | AMA1-RON2 inh | Flu NS1 inh | others
CCOc1ccccc1CNc1ncnc2onc(-c3ccc(F)cc3)c12 | 1% | x | x | x | x
CC[C@@H](C)[C@H]1O[C@]2(CC[C@@H]1C)C[C@@H]1C[C@@H](C/C=C(\C)[C@@H](O[C@H]3C[C@H](OC)[C@@H](O[C@H]4C[C@H](OC)[C@@H](O)[C@H](C)O4)[C@H](C)O3)[C@@H](C)/C=C/C=C3\CO[C@@H]4[C@H](O)C(C)=C[C@@H](C(=O)O1)[C@]34O)O2 | x | x | 7.1µM* | x | -1
CC(=O)c1ccc2c(c1)C1C(Cl)C(Sc3ccccc3[N+](=O)[O-])CC1C(c1ccccc1[N+](=O)[O-])N2 (stereo not given) | -5% | u | 2µM* | -8% | 11
O=C(Nc1nnc2n1CCS2)c1ccco1 | -9% | -17% | u | 60% | 9
O=C(CSc1nnc(-c2ccccc2)n1C1CCCCC1)Nc1ccc(S(=O)(=O)Nc2ccccn2)cc1 | 0% | 33% | u | 4% | -9
COc1ccc(C(=O)NCCc2sc(-c3ccc(Cl)cc3)nc2C)c(OC)c1 | 0% | x | x | x | x
O=C(CCc1ccccc1)NCc1ccccc1 | 6% | 0% | x | -1% | x
COc1ccc([N+](=O)[O-])cc1N(CC(=O)N1CCN(Cc2ccccc2)CC1)S(C)(=O)=O | -4% | -6% | 12% | -20% | x
Cc1[nH]c2ccccc2c1N=Nc1ccccc1C(=O)O | -3% | -25% | 4.5µM* | 46% | 15
CCCNC(=O)C1(C)CCCN(Cc2c3ccccc3nn2C)C1 (stereo not given) | x | x | x | 0% | x
Cn1c(SCC(=O)c2ccc3c(c2)Cc2ccccc2-3)nnc1-c1cccc(N)c1 | 4% | 115% | u | 2% | 34
COc1ccc(CN2C(=O)CC(=O)NC2=O)cc1 | u | -24% | 3.5µM* | 2% | 26
CCOc1ccc(S(=O)(=O)Nc2ccccn2)c2ccccc12 | -10% | -4% | 1.1µM* | 0% | -12
Cc1ccc2ncccc2c1 | 2% | -17% | x | 8% | x
CN(C)S(=O)(=O)c1ccc(Cl)c(NC(=O)COC(=O)/C=C/c2ccc(S(=O)(=O)N3CCOCC3)cc2)c1 | -5% | 33% | 20µM* | -19% | u
NNC(=O)COc1ccc(-c2n[nH]c(C(F)(F)F)c2-c2ccc(Br)cc2)c(O)c1 | 1% | -44% | 11µM* | 31% | 2
COc1ccc2oc(/C=C/N(C)C)c(C(=O)c3ccc(Cl)cc3)c2c1 | -3% | -56% | 13µM* | 0% | -28
Cc1ccc(NC(=O)CCCn2c3ccccc3c(=O)c3cc(C)ccc32)c(Br)c1 | -4% | x | x | x | x
COc1ccc(C2CC(=O)N3CN(c4ccccc4F)CSC3=C2C#N)cc1OC (stereo not given) | u | -20% | -40% | 22% | x
Cc1ccc(C2N(c3ccc(F)cc3)C(=O)C3CCCN32)cc1 (stereo not given) | -9% | 0% | 1.8µM* | -3% | -9
Cc1cc(C)nc(OC(C(=O)O)C(OCC(C)C)(c2ccccc2)c2ccccc2)n1 (stereo not given) | 2% | -56% | 6.3µM* | -4% | 32
Cc1ccsc1/C=C(\C(=O)c1ccc(OC(C)C)cc1)c1nc2ccccc2o1 | 12% | 4% | 14µM* | -27% | -29
O=C1C2CCCN2C(c2cccnc2)N1c1cccc(Cl)c1 (stereo not given) | u | -9% | 3.5µM* | 0% | -9
CCCCc1ccc(NC(=O)CSc2nc(=O)n(CCCN3CCOCC3)c3c2CCC3)cc1 | u | 202% | x | -25% | x
CCCCC/C=C\C/C=C\C/C=C\C/C=C\CCCC(=O)NCC(=O)O | x | x | 18µM* | x | 12
O=c1c(C/C=C/c2ccccc2)c(O)ccn1CCc1c[nH]c2ccccc12 | -6% | -7%[2.29 µM] | 26% | -9% | x
Fc1ccc(N2CCN(c3ncnc4[nH]ncc34)CC2)cc1 | -4% | x | x | x | x
Cc1ccc(NC(=O)Nc2cccnc2)cc1Cl | -11% | -17% | -9% | 7% | x
